# Experimental data: patent US20050164186, “Alteration of restriction endonuclease specificity by genetic selection” (published 2005)
# Target: T1, BstYI NN1 (K133N/S172N) (Bacillus stearothermophilus, K133N,S172N)
# T1 chain: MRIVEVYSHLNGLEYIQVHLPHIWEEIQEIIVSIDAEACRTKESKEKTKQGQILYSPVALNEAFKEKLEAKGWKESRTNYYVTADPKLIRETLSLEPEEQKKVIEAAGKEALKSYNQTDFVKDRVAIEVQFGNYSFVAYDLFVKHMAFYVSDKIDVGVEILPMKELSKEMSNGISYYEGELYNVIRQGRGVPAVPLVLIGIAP
# Experiment: cleavage_in_vitro; 60 C
# Settings: label: radiolabel; dsDNA, one strand shown
sequence,measurement,value
AGATCC,cleavage activity,7 fold lower than AGATCT
